D1 potentiator: Potentiators of Human D1 Dopamine Receptor: qHTS. AID 504651, 2011. actives 0.036% (n = 360,000). HEK293 TREx D1 cells, calcium flux, dopamine EC20 potentiation. potentiation, % at 10 µM; in the data active = potentiation above about 30%; note: 0% is about no effect
D1 agonist: Allosteric Agonists of the Human D1 Dopamine Receptor: qHTS; activation, % at 2 µM; HEK293 T-REx D1 cells, calcium flux, agonist mode; actives 1% (n = 360,000); AID 504660, 2011; note: 0% is about no effect
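Agonism was scored from calcium flux recorded over 180 s (1 read/s) after pintool compound addition, following a 10-cycle baseline. Cells were inducible force-coupled HEK293 TREx D1, plated overnight at 30 C and loaded with no-wash calcium dye.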
TRHR PAM: qHTS for Small Molecule Agonists and Allosteric Enhancers of Human TRH Receptor: Primary Screen for Enhancers; TRHR cells, fluo-8 calcium fluorescence, EC20 TRH enhancement; enhancement, % at 2 µM; actives 0.66% (n = 360,000); AID 493056, 2011; in the data active = enhancement above about 30%; note: 0% is about no effect
Target sequence (P34981 whole entry, looked up): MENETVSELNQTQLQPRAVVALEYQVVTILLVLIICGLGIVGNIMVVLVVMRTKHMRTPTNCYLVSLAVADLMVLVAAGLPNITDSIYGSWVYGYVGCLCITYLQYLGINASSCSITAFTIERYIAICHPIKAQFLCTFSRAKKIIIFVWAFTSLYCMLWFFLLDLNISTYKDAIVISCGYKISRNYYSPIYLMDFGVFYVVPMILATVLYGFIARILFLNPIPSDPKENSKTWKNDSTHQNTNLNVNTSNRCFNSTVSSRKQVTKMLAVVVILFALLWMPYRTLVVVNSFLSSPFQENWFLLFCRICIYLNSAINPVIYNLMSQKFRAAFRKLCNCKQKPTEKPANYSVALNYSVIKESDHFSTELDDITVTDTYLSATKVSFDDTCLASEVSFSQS
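TRHR-expressing cells loaded with fluo-8 calcium dye were read kinetically (ex 480/em 530) during compound addition, then stimulated with an EC20 of TRH (10 nM final). Enhancement of the Gq-mediated intracellular calcium response was scored.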
TRHR ag: qHTS for Small Molecule Agonists and Allosteric Enhancers of Human TRH Receptor: Primary Screen for Agonists; Thyrotropin-releasing hormone receptor (Homo sapiens), P34981; TRHR cells, calcium flux fluo-8, FDSS agonist mode; activation, % at 2 µM; actives 0.18% (n = 360,000); note: 0% is about no effect
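In this calcium-flux screen, cells bearing human TRHR are dye-loaded with fluo-8, baselined for 10 cycles, then exposed to library compounds; positive kinetic calcium responses during the agonist phase mark hits, with TRH as control.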
D1 antagonist: Antagonist of Human D 1 Dopamine Receptor: qHTS | D(1A) dopamine receptor (Homo sapiens), P21728 | HEK293 TREx D1 cells, calcium flux, dopamine EC80; hits give low values | actives 3.2% (n = 360,000) | activity change, negative = inhibition, % at 10 µM; in the data active = activity change below about -30%; note: % is set by controls: 0 for no effect and ±100 for the full control effect
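Cells carrying a force-coupled, tetracycline-inducible human D1 receptor report calcium flux. Each well gets a 10 s baseline, compound with 180 s monitoring, then an EC80 dopamine stimulus with a second 180 s kinetic read.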
Numbers without * were called inactive; ! = not confirmed by another sample. Sampled rows, rich in hits. Any-hit rate of the full collection: about 4.7%. Cut-off read from the data, not from the text of the source, unless noted: active = activation above about 30%; inactive = the rest.

SMILES | D1 potentiator | D1 agonist | TRHR PAM | TRHR ag | D1 antagonist
Cn1c(=O)c2c(nc(Oc3ccccc3)n2Cc2c(Cl)cccc2Cl)n(C)c1=O | 0 | -2 | -4 | 1 | -6
C=CCc1ccccc1OCC(O)CN1CCN(c2ccccc2OC)CC1 (stereo not drawn) | -8 | 16 | 5 | 1 | -43*
COc1ccc(-c2nn(-c3ccccc3)cc2C(=O)NCCCn2ccnc2)cc1 | -5 | 1 | -5 | 0 | -38*
NS(=O)(=O)c1ccc(NC(=S)N2CCN(c3cccc(Cl)c3)CC2)cc1 | -3 | 4 | -1 | 0 | -8
CCOc1ccccc1Nc1nnc(Cc2ccccc2Cl)c(=O)[nH]1 | -10 | 10 | 5 | -2 | -32*
COc1ccc(CC(=O)Nc2ccc(NC(=O)c3ccccc3F)cc2)cc1 | -4 | 54* | -2 | 3 | -7
O=C(COC(=O)Cc1c(Cl)cccc1Cl)NCCC1=CCCCC1 | -1 | 35* | -5 | 0 | -3
O=C(CN1C(=O)S/C(=C\c2cc(Cl)c(O)c(Cl)c2)C1=O)Nc1ccccc1 | -2 | 48* | 4 | 14 | 12
CCn1c(COc2cccc(C)c2)nc2ccccc21 | -6 | 7 | -3 | -1 | -32*!
CCCCNC(=S)NNC(=O)c1csc(C(C)C)c1 | -4 | -1 | 3 | 0 | -45*
O=c1[nH]c(CN2CCN(c3ccccc3)CC2)nc2ccccc12 | -7 | 3 | 1 | 0 | 6
O=C(Cn1cc2c(n1)CCCC2)NCCCN1CCN(c2ccccc2F)CC1 | -8 | 0 | 2 | 0 | -35*
O=C(CSc1nc(-c2cccs2)nc2cc(=O)[nH]n12)Nc1cccc(C(F)(F)F)c1 | -2 | 6 | -2 | -1 | -38*
CCOc1ccccc1NC(=O)N1CCc2c(sc(C)c2CC)C1c1ccccc1 (stereo not drawn) | 1 | 1 | 6 | 1 | -1
COc1ccccc1OC1OC2COC(c3ccco3)OC2C(O)C1NC(C)=O (stereo not drawn) | 1 | 2 | 7 | 0 | -2
Cc1cccc(-n2nc3c(c2NC(=O)c2ccco2)CS(=O)(=O)C3)c1C | -15 | 5 | 13 | 2 | -41*
O=C(c1cc2c(s1)-c1ccccc1OC2)N1CCN(c2ccc(F)cc2)CC1 | -1 | 2 | 2 | 0 | 4
COc1ccc(-c2nc(NC(C)=O)sc2-c2ccccc2)cc1 | -14 | 3 | -5 | -2 | -32*
COc1ccc(C(NC(=O)CN2C(=O)NC3(CCc4ccccc43)C2=O)c2ccc(OC)cc2)cc1 (stereo not drawn) | -7 | 2 | 2 | 1 | -7
Cc1ccc2oc(C(=O)NCc3ccc(S(N)(=O)=O)cc3)cc(=O)c2c1 | 7 | 0 | -10 | -1 | 0
COc1ccccc1-c1ccc(=O)n(CC(=O)NC2CCc3ccccc32)n1 (stereo not drawn) | 5 | 88* | 2 | 0 | 23
CCc1cccc(OCCCN2C(=O)NC(C)(C)C2=O)c1 | -4 | 3 | -11 | 2 | -5
O=C(NCCCn1ccnc1)c1cccc(S(=O)(=O)Nc2ccc(F)cc2)c1 | 2 | 3 | -1 | 0 | 5
CCOC(=O)C1(C)C=C(Nc2ccc(OC)cc2)C(=O)N1c1ccccc1 (stereo not drawn) | -3 | 2 | 2 | -1 | -42*
Cc1cccc(N2CCN(C(=O)c3cc4c(=O)[nH]c5ccc(C)cc5c4s3)CC2C)c1 (stereo not drawn) | 0 | 0 | 6 | 0 | 10
c1ccc(COc2ccc(OCCCCN3CCCC3)cc2)cc1 | -6 | 35* | 4 | 1 | -34*
CC(=O)Oc1c(/C=C(\C#N)C(N)=O)[nH]c2ccccc12 | 0 | 53* | 4 | -1 | -14
COc1ccc(-c2nc3cccc(C)n3c2NCc2ccco2)cc1OC | -8 | 0 | -2 | 0 | -31*
